Screens as filed in PubChem BioAssay.
Only some compounds are listed: those with a hit (about 2.3% of all), similar ones and a draw of the others.
Mcl-1 Bim block – inhibitors of Bim-Mcl-1 interaction, human | actives 0.1% (n = 190,000) | Bead-based flow cytometry, Bim peptide-Mcl-1 binding | inhibition, % at 10 µM | Q07820; in the data active = inhibition above about 40%;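 also: 0% = no compound tracer wells and 100% = peptide blocker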
Target sequence (Q07820 whole entry, looked up): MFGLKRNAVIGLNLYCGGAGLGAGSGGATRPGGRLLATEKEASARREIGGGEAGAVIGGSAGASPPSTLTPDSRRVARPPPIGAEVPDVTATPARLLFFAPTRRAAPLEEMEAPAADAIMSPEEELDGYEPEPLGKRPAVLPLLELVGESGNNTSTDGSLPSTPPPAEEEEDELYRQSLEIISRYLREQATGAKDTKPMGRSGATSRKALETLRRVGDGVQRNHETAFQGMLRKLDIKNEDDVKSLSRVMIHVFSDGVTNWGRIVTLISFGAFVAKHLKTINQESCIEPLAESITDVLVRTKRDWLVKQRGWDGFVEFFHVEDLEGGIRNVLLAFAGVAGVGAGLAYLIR
MCL1 BIM primary – inhibitors of human MCL1 binding to BIM-BH3 peptide. actives 0.68% (n = 320,000). inhibition, % at 10.9 µM. Q07820. GST-MCL1 / FITC-Bim-BH3 fluorescence polarization;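 active = inhibition above the mean inhibition of all tested compounds plus 3 SD, set per campaign, cut at about 40% in these data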;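 also: 0% = DMSO wells and 100% = unlabeled Bim-BH3 peptide control; higher means more loss of mP so more displacement of Bim peptide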
Mcl1-Noxa inh – disrupts binding of human Mcl-1 to Noxa peptide | TR-FRET Mcl-1/Noxa peptide binding, 2 h | inhibition, % at 21.7 µM | actives 1.5% (n = 220,000) | AID 1022;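 active = compounds that cut the protein-peptide binding signal by more than 50% relative to plate controls in a single-dose test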;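 also: His-tagged Mcl-1 with rhodamine Noxa BH3 peptide and terbium anti-His antibody; 0% = Mcl-1 plus Noxa peptide wells and 100% = peptide-only wells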
Bcl-xL primary – inhibitors of human Bcl-xL. AID 2129. Q07817. actives 0.7% (n = 320,000). inhibition, % at 10.9 µM. GST-Bcl-xL / FITC-Bim BH3 peptide fluorescence polarization;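 active = inhibition above the mean of all tested compounds plus 3 SD, cutoff set per campaign, cut at about 30% in these data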;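 also: 0% = DMSO wells and 100% = unlabeled Bim-BH3 peptide competitor; inhibitors lower millipolarization by displacing the labeled peptide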
Target sequence (Q07817 whole entry, looked up): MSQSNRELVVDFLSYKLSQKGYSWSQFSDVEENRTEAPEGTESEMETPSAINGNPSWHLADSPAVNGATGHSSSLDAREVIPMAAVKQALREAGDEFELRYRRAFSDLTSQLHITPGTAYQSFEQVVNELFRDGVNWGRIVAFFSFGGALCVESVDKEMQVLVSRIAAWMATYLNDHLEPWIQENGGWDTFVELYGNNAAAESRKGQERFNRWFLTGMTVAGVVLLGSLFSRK
Mcl1-Bid inh – Mcl-1/Bid interaction inhibition | inhibition, % at 21.7 µM | actives 0.97% (n = 220,000) | Q07820 | AID 1021 | TR-FRET Mcl-1/Bid-Dy647 peptide binding, 1536-well;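 active = compounds that cut the binding signal by more than half at the single screening dose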;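 also: His-tagged Mcl-1 with europium anti-His antibody binding Bid BH3 peptide; 0% = Mcl-1 plus peptide wells and 100% = peptide-only wells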
GLD-1 RNA inh – GLD-1-TGE RNA interaction inhibition (C. elegans). purified GLD-1 + fluorescein TGE RNA, fluorescence polarization. inhibition, % at 5.96 µM. actives 0.44% (n = 320,000). AID 2280. Q17339;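 active = percent inhibition above a per-plate cutoff, the plate mean of test compounds plus 3 SD, cut at about 30% in these data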;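 also: 0% = DMSO wells with GLD-1 and probe and 100% = wells lacking GLD-1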
An asterisk follows results filed as active.

CCN(CC)CCOc1cc2c(nn1)Oc1ccccc1N2C was read as Mcl-1 Bim block 4.0, MCL1 BIM primary 10.5, Mcl1-Noxa inh 37.2, Bcl-xL primary 7.8, Mcl1-Bid inh 54.1* and GLD-1 RNA inh -0.3.
`CCOc1cc(/C=C(\C#N)C(=O)Nc2ccccn2)ccc1O` gave MCL1 BIM primary -6.6, Bcl-xL primary -1.7 and GLD-1 RNA inh -13.6.
`O=C(Nc1ccccn1)C1CCCN1S(=O)(=O)c1ccc(Cl)cc1` (centres undefined) gave MCL1 BIM primary 0.1, Bcl-xL primary 7.0 and GLD-1 RNA inh 6.9.
`CCOC(=O)N1CCC(NC(=O)c2cccc3c2C(=O)N(c2ccc(OC)cc2)C3)CC1` gave Mcl-1 Bim block 1.0, MCL1 BIM primary 16.8, Mcl1-Noxa inh 55.7*, Bcl-xL primary 1.5, Mcl1-Bid inh -0.7 and GLD-1 RNA inh -1.8.
`Cc1ccc(OCC(=O)N2CCOCC2)c([N+](=O)[O-])n1` gave MCL1 BIM primary -4.2, Mcl1-Noxa inh 2.1, Bcl-xL primary -3.5, Mcl1-Bid inh -26.4 and GLD-1 RNA inh 2.7.
CC(OC(=O)c1cc(S(=O)(=O)N2CCOCC2)ccc1Br)C(=O)N1CCOCC1 (centres undefined) was read as MCL1 BIM primary -6.0, Bcl-xL primary -2.5 and GLD-1 RNA inh -3.4.
`COCC(=O)Nc1ncc(S(=O)(=O)c2ccc([N+](=O)[O-])cc2)s1` gave Mcl-1 Bim block -1.0, MCL1 BIM primary 4.7, Mcl1-Noxa inh -0.4, Bcl-xL primary 8.2, Mcl1-Bid inh 67.7* and GLD-1 RNA inh 1.7.
For O=C(Cn1c(=O)n(-c2ccccc2)c(=O)c2sccc21)N1CCCC1 the results were Mcl-1 Bim block 0.0, MCL1 BIM primary -2.2, Mcl1-Noxa inh 104.5*, Bcl-xL primary -1.9, Mcl1-Bid inh 5.8 and GLD-1 RNA inh -1.9.
Screening O=C(O)CC(NC(=O)COc1ccc(Cl)cc1Cl)C(=O)O (centres undefined) returned Mcl-1 Bim block -2.0, MCL1 BIM primary 14.0, Mcl1-Noxa inh 20.4, Bcl-xL primary 9.8, Mcl1-Bid inh 72.4* and GLD-1 RNA inh 4.5.
`COc1ccc(S(=O)(=O)NCc2cccnc2)cc1NC(=O)c1ccc(Cl)cc1` gave MCL1 BIM primary 2.4, Bcl-xL primary 6.5 and GLD-1 RNA inh 1.3.
CCC(C)NCCOCCSc1ccc(Cl)cc1 (centres undefined) was read as Mcl-1 Bim block -5.0, MCL1 BIM primary 4.9, Mcl1-Noxa inh 3.8, Bcl-xL primary 4.7, Mcl1-Bid inh 52.1* and GLD-1 RNA inh -1.3.
Cc1ccc2nc(SCC(=O)N3CCN(C(=O)c4ccco4)CC3)[nH]c2c1 was read as Mcl-1 Bim block -5.0, MCL1 BIM primary -7.5, Mcl1-Noxa inh 7.8, Bcl-xL primary 2.6, Mcl1-Bid inh -5.9 and GLD-1 RNA inh 1.7.
N#C/C(C(=O)c1ccccc1)=C1/SC=C(N)N1c1ccccc1 was read as Mcl-1 Bim block -3.0, Mcl1-Noxa inh 55.2* and Mcl1-Bid inh 15.4.
`Cc1cc(-c2csc(N)n2)c(C)n1C` gave Mcl-1 Bim block 8.0, MCL1 BIM primary 42.1*, Mcl1-Noxa inh 12.3, Bcl-xL primary 41.1*, Mcl1-Bid inh -39.5 and GLD-1 RNA inh 14.7.
Screening Cc1ccc(CSc2nnc(SCC(=O)N/N=C/C=C/c3ccco3)s2)cc1 returned Mcl-1 Bim block -2.0, MCL1 BIM primary -2.1, Mcl1-Noxa inh 17.9, Bcl-xL primary -1.9, Mcl1-Bid inh -9.6 and GLD-1 RNA inh 5.7.
`Oc1nc(Nc2ccc(F)cc2)sc1/C=C1\C=Nc2ccccc21` gave MCL1 BIM primary -10.9, Mcl1-Noxa inh 102.2*, Bcl-xL primary -8.8, Mcl1-Bid inh 31.9 and GLD-1 RNA inh -30.7.
CC1(C(=O)N(CC(=O)NC2CCCC2)Cc2ccco2)CC(=O)N=C2C=CC=CN21 (centres undefined) was read as Mcl-1 Bim block 41.0*, MCL1 BIM primary 15.8, Mcl1-Noxa inh -6.4, Bcl-xL primary 5.3, Mcl1-Bid inh -22.4 and GLD-1 RNA inh 4.9.
Screening c1ccc2c(c1)nnn2-c1ncnc2sc3c(c12)CCCC3 returned Mcl-1 Bim block 1.0, MCL1 BIM primary 0.7, Mcl1-Noxa inh 13.2, Bcl-xL primary 1.3, Mcl1-Bid inh 79.9* and GLD-1 RNA inh -0.4.
Screening COc1ccc2nc(C)cc(SCC(=O)Nc3c(C)cc(C)cc3C)c2c1 returned Mcl-1 Bim block 2.0, MCL1 BIM primary -5.0, Mcl1-Noxa inh -4.4, Bcl-xL primary 2.2, Mcl1-Bid inh -9.2 and GLD-1 RNA inh -8.0.
`COc1ccccc1C(=O)NCC(=O)OCC(=O)c1cccc2ccccc12` gave MCL1 BIM primary -0.5, Bcl-xL primary 0.2 and GLD-1 RNA inh -2.9.
Nc1nonc1-n1nnc(C(=O)N/N=C/c2ccncc2)c1-c1ccccc1 was read as MCL1 BIM primary 0.8, Bcl-xL primary 2.1 and GLD-1 RNA inh 2.9.
`CCOc1ccc(N(CC(=O)N2CCN(c3ccc(F)cc3)CC2)S(=O)(=O)c2c(C)noc2C)cc1` gave MCL1 BIM primary -0.6, Bcl-xL primary 5.2 and GLD-1 RNA inh 0.5.
CCCN1CCC(NC(=S)Nc2ccc([N+](=O)[O-])cc2)CC1 was read as Mcl-1 Bim block -2.0, MCL1 BIM primary 7.6, Mcl1-Noxa inh 9.1, Bcl-xL primary 8.7, Mcl1-Bid inh -25.3 and GLD-1 RNA inh 6.9.
For COc1cccc(N(CC(=O)N2CCN(C)CC2)S(=O)(=O)c2ccccc2)c1 the results were Mcl-1 Bim block 1.0, MCL1 BIM primary 2.4, Mcl1-Noxa inh 3.7, Bcl-xL primary -2.5, Mcl1-Bid inh 59.8* and GLD-1 RNA inh 1.6.
Cc1ccc(NC(=O)CN2C(=O)S/C(=C\c3cc(C)n(-c4ccc(C(=O)O)cc4)c3C)C2=O)cc1 was read as Mcl-1 Bim block -2.0, MCL1 BIM primary -1.6, Mcl1-Noxa inh 14.0, Bcl-xL primary 2.5, Mcl1-Bid inh -39.5 and GLD-1 RNA inh -0.5.
`COc1cccc2c1-c1c(O)cccc1C2=O` gave MCL1 BIM primary 36.0, Bcl-xL primary 43.2* and GLD-1 RNA inh 2.8.
CCCn1nnnc1NCc1ccccc1Cl was read as MCL1 BIM primary 3.8, Bcl-xL primary 6.7 and GLD-1 RNA inh -3.0.
`COc1cc(NS(=O)(=O)c2ccc(NC(=S)NC(=O)/C=C/c3ccc(OC)c(OC)c3)cc2)ncn1` gave Mcl-1 Bim block -4.0, MCL1 BIM primary -5.8, Mcl1-Noxa inh 59.1*, Bcl-xL primary -1.0, Mcl1-Bid inh -74.4 and GLD-1 RNA inh 4.0.
`O=C(CSc1ncnc2scc(-c3ccccc3)c12)N1CCN(Cc2ccc3c(c2)OCO3)CC1` gave Mcl-1 Bim block -4.0, MCL1 BIM primary -17.7, Mcl1-Noxa inh 60.9*, Bcl-xL primary -1.1, Mcl1-Bid inh -38.0 and GLD-1 RNA inh -17.3.
Screening CN(C)C(=O)CS(=O)(=O)c1ccc(Cl)cc1 returned MCL1 BIM primary -4.3, Mcl1-Noxa inh 43.7, Bcl-xL primary 2.4, Mcl1-Bid inh 65.6* and GLD-1 RNA inh 3.9.
